Reference: article PMC7819943, “Rice protein-binding microarrays: a tool to detect cis-acting elements near promoter regions in rice”
Over roughly 68,000 sequences, “fluorescence intensity (a.u.)” has its median near 9,100; the highest 2% begin near 16,000. Shown is part of a subset that was picked to be rich in the highest values.

The sequences below were run against OsWRKY34 (Oryza sativa, UniProt Q0JBA9 1-250) (assay: protein-binding microarray (RPBM); PBS, 2% BSA, 51.3 ng/ul salmon testes DNA, 50 uM zinc acetate, 200 nM TF, 25 C, 1 h; high values mean tight binding). Conditions: protein: recombinant; tags: N-terminal polyhistidine and DsRed monomer fusion (pET32a); label: CyDye5-dUTP incorporated in the synthesized complementary strand; 3' TTTTT single-stranded linker to array surface; dsDNA, one strand shown.
Sequence of OsWRKY34 (Q0JBA9 entry or part of it): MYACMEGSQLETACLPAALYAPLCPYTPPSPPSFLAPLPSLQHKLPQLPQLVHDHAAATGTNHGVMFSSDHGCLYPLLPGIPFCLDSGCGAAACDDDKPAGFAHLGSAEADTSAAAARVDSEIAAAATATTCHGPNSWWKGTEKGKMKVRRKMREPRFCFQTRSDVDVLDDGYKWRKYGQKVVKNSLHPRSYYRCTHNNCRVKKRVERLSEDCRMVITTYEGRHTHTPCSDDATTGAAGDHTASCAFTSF
In short: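 The binding signal for each feature is its fluorescence intensity in arbitrary units. An Axon 4000B scanner was used to read a custom Agilent array that had been made double-stranded with Cy5-dUTP primer extension, blocked with 2% BSA, incubated at 25 °C for 1 h with 200 nM protein in PBS, 2% BSA, salmon testes DNA and 50 µM zinc acetate, and washed. The protein was an N-terminal polyhistidine–DsRed transcription factor fusion from E. coli BL21-CodonPlus, purified on Ni–NTA.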

Sequence | binding signal
CCTAGTCGGCTTCGCCTCCGCTTCCTCGTCTCGTCTCCCTCGGAGTCACCTAGTGCAG | 8160 fluorescence intensity (a.u.)
ATACCGTGATTGGGATTACCTGTGACCTTGCCTATTTGACCGGAGTCACCTAGTGCAG | 9120 fluorescence intensity (a.u.)
CGTTCCTTGGTATTCTCCCTCGTGGTGTAAATGTACGTATCGGAGTCACCTAGTGCAG | 9740 fluorescence intensity (a.u.)
CAATCCATCAAACATGCAGTCAAGGTGTATTATTCAGTATCGGAGTCACCTAGTGCAG | 9880 fluorescence intensity (a.u.)
TACTCAATGTCTAATGGGGTGTTTGGATGGGACTAATTTTCGGAGTCACCTAGTGCAG | 13000 fluorescence intensity (a.u.)
CTTTCTGATCACCAACTCCGCTCCTTTTAATCGCAACTACCGGAGTCACCTAGTGCAG | 9660 fluorescence intensity (a.u.)
GGGTGAAAATGTCTGGTTTTGTGGTTTAAGGGTGTAATTCCGGAGTCACCTAGTGCAG | 8700 fluorescence intensity (a.u.)
TAGCTACCTAAGCTTAGCTCACATTCTTCTCGCTTTCTCACGGAGTCACCTAGTGCAG | 12000 fluorescence intensity (a.u.)
ATGTTCAGTAGTTAAAGAGGATACTGGCCACATGCTTGACCGGAGTCACCTAGTGCAG | 8790 fluorescence intensity (a.u.)
TGGGGTGGGTGCCCGGAGCTTTGATGCGCGTGGCCGCCGGCGGAGTCACCTAGTGCAG | 12400 fluorescence intensity (a.u.)
CTCTATTCGTTTTTCATATTATAAGTCGTTTGACGTTTTTCGGAGTCACCTAGTGCAG | 9170 fluorescence intensity (a.u.)
ATCGCGAAGTTCGCGACCCGATTCCTCTCCGCCCGCCATGCGGAGTCACCTAGTGCAG | 8380 fluorescence intensity (a.u.)
CATCCGATTCCTATGTATTTCTTGCGGTCTAATCAAACGACGGAGTCACCTAGTGCAG | 10200 fluorescence intensity (a.u.)
TTTTGGGGATAGATTTGCGCTTTTGGTGGGTGGGTTTGGGCGGAGTCACCTAGTGCAG | 14200 fluorescence intensity (a.u.)
TTTTCTCTGTTTACTTTTTTTTTATTATTTTTTTGCGCCGCGGAGTCACCTAGTGCAG | 8240 fluorescence intensity (a.u.)
ACTTGTCCTTGATCCTGCCCCACTTCGGATTGTCAATCGACGGAGTCACCTAGTGCAG | 8730 fluorescence intensity (a.u.)
AATCGCTTTCTCTCTCTTCTTCCTTGCTCTCTCATACAACCGGAGTCACCTAGTGCAG | 10200 fluorescence intensity (a.u.)
CTAGGACATCATTTTGTTTGTCGTGTGTGCGCAACTGTTTCGGAGTCACCTAGTGCAG | 8160 fluorescence intensity (a.u.)
CTCCCGCCGCGACTCGCCGCCGCGCGCGGCATCTCCGGCCCGGAGTCACCTAGTGCAG | 8820 fluorescence intensity (a.u.)
TGGTTTTGGCAGCTGCTGTGTGCACTTGTGGGTTTTTTCTCGGAGTCACCTAGTGCAG | 8960 fluorescence intensity (a.u.)
TAAAATTCTGTTCCGCCGCGTTTGCCCTCGTCAACTAATCCGGAGTCACCTAGTGCAG | 9750 fluorescence intensity (a.u.)
ATTCCGTTAGCATTTGTCCTGCCATGGCCTATTCTGCCAGCGGAGTCACCTAGTGCAG | 10400 fluorescence intensity (a.u.)

Sequence | binding signal
GTCCAGATACTAAGGTGTATGGTATTATCGGAAAACCTGTCGGAGTCACCTAGTGCAG | 24300 fluorescence intensity (a.u.)
GCATCACTATTCACTCCATGTTCTCTCTTCCTACTCTCCACGGAGTCACCTAGTGCAG | 8250 fluorescence intensity (a.u.)
ATTTTGGTACTACTCTATATTTTAGTTTGCAGCTTGTGCTCGGAGTCACCTAGTGCAG | 10600 fluorescence intensity (a.u.)
TTCCCACCGCTGCCGCTCGTCCCGTCTCACCGATCCCTCCCGGAGTCACCTAGTGCAG | 10300 fluorescence intensity (a.u.)
GTTTAGTTGATTTCAGGGCCAGTTCTTGTGGGGTTTTCAACGGAGTCACCTAGTGCAG | 8490 fluorescence intensity (a.u.)
ACTTTGATCATAAAATGAGTTACTCTTACTTTCTTTTATTCGGAGTCACCTAGTGCAG | 8920 fluorescence intensity (a.u.)
ATGTTGACTCGTTTGCCTGTGTTCCTCTTGCTGCTATTCACGGAGTCACCTAGTGCAG | 19200 fluorescence intensity (a.u.)
GTGGACGTTTTTGACTTTGTACTTTCAACGTTTGACCATTCGGAGTCACCTAGTGCAG | 13900 fluorescence intensity (a.u.)
AATATTCGACGCCGTTCACTTTTTTAAATATGTTTGACCACGGAGTCACCTAGTGCAG | 9820 fluorescence intensity (a.u.)
CGCCGCCCATCTTGTCCCAATTCGGCTCCTATAAATTTCCCGGAGTCACCTAGTGCAG | 8750 fluorescence intensity (a.u.)
ATACCCGATCTCATTATTATGAACCAGTTATGTAATAACACGGAGTCACCTAGTGCAG | 8020 fluorescence intensity (a.u.)
GCGCCGACTGCCCGTCCGCCCCGTTGCTGCTGTGCGCACTCGGAGTCACCTAGTGCAG | 8290 fluorescence intensity (a.u.)
CTCTCTCACTCTTCTCCCTCTTCTCACCACCAGACGCCATCGGAGTCACCTAGTGCAG | 8850 fluorescence intensity (a.u.)
GGCGCCGGCGCTAGCGCCCACGTCGGGGTTGGGGTTGGGGCGGAGTCACCTAGTGCAG | 16600 fluorescence intensity (a.u.)
GTTTGTCCCTTTTGACATATGAACTCTTCTCCATGATTTCCGGAGTCACCTAGTGCAG | 8060 fluorescence intensity (a.u.)
ACTATTGACTTTTTTTCTATGTTAGACCATTCATTTTATTCGGAGTCACCTAGTGCAG | 12300 fluorescence intensity (a.u.)
ATCATTTGTCTCGCGACGAAAACTTGCGTTGACCACCCACCGGAGTCACCTAGTGCAG | 17500 fluorescence intensity (a.u.)
CAGGTCATTTTGGTGTGTGCTTTGCGGTATTAACTCGTGCCGGAGTCACCTAGTGCAG | 8700 fluorescence intensity (a.u.)
AAGATTCTTCTCTTCGTCGACGACCCGGCCTCTCGCTCTCCGGAGTCACCTAGTGCAG | 9630 fluorescence intensity (a.u.)
ATGTATGACGCCGTTGACTTTTCGACCAACGTTTATTCGTCGGAGTCACCTAGTGCAG | 30200 fluorescence intensity (a.u.)
TCTTGTGCAGGGGTTGATTTTTCAGTGTATAGGGGTATGACGGAGTCACCTAGTGCAG | 16800 fluorescence intensity (a.u.)
AGAGGAGAGGAGGGTTCAGATGTGGTGGGTCTATATAGCGCGGAGTCACCTAGTGCAG | 9610 fluorescence intensity (a.u.)

Sequence | binding signal
CTTTTTAATCAACGTTTGACCATTCGTCTTATTCAATTTTCGGAGTCACCTAGTGCAG | 10900 fluorescence intensity (a.u.)
TTACACTGTTCATGTCTCACGTTTGACCGTTCGTTTTATTCGGAGTCACCTAGTGCAG | 16400 fluorescence intensity (a.u.)
CCTCCTTTTGACTCAGCAAGTCAATTGTGGTCAACCTGCCCGGAGTCACCTAGTGCAG | 8970 fluorescence intensity (a.u.)
CGAGTCTTTTGTGCGGGTGGTTGGGGCGTGGGCGGTGGCGCGGAGTCACCTAGTGCAG | 23100 fluorescence intensity (a.u.)
GTTGACGGGGTTTGTGAGGTGTGGCGGTGACTTGGAAAGACGGAGTCACCTAGTGCAG | 10100 fluorescence intensity (a.u.)
GACGGGTGTTTCTAGGGTTAAGGTTAGGTTTTTTTTTTGACGGAGTCACCTAGTGCAG | 9680 fluorescence intensity (a.u.)
TAATACACTAGCCCCAATGTTTGTTTGCCTAATCTACTCTCGGAGTCACCTAGTGCAG | 9080 fluorescence intensity (a.u.)
GGAGGTGGGGAGGGGAGGAGAGGGGAAGAAGGAAGAAAAACGGAGTCACCTAGTGCAG | 13300 fluorescence intensity (a.u.)
TTTCTACACCCTGTAGATCCTTGGACCCACATGCAGACCACGGAGTCACCTAGTGCAG | 8730 fluorescence intensity (a.u.)
TGTCAACCCGCGCCTCCGATTTCTCCAGCTTTTCTTTCCCCGGAGTCACCTAGTGCAG | 12800 fluorescence intensity (a.u.)
ATTCAAATTTGTCAAACATTGTTTTCTTCTCTTTCATATCCGGAGTCACCTAGTGCAG | 8650 fluorescence intensity (a.u.)
ATGGGAGGTGGGTGGTACCGTGGTGGTGGTCGCAGATCTGCGGAGTCACCTAGTGCAG | 27200 fluorescence intensity (a.u.)
TTTTTTCGGTCTCGGTATCGGTCTTTTCGGTTCGATCTTACGGAGTCACCTAGTGCAG | 8400 fluorescence intensity (a.u.)
TCCTTGTGCCCACTTCTAGCTAGCTTCCAAGTTCCAACCACGGAGTCACCTAGTGCAG | 13700 fluorescence intensity (a.u.)
TGCAAAGTAGTAGTTGGGGATTTAATAGTGGCTTACAATACGGAGTCACCTAGTGCAG | 8620 fluorescence intensity (a.u.)
CCTCTTAACTCTTTCCCATTCCCAAATGCGCCACTGTCTCCGGAGTCACCTAGTGCAG | 9190 fluorescence intensity (a.u.)
CGTTCTGTCATTTGGGTTTTATGTTTGTTCTCTCTTGTTTCGGAGTCACCTAGTGCAG | 12000 fluorescence intensity (a.u.)
GAGCGCGCGCGTTGGGCGGGAGGGGTTTGGTTGGTGAGCGCGGAGTCACCTAGTGCAG | 11800 fluorescence intensity (a.u.)
TTACAAACAAAAACTCAAAATCCCTTATATTTTGGGACAGCGGAGTCACCTAGTGCAG | 64700 fluorescence intensity (a.u.)
TCTTCGTCGACACCACCCCAGCCGGTGTCCCCACGCGCTCCGGAGTCACCTAGTGCAG | 10100 fluorescence intensity (a.u.)
GAGGATTGATTTGTTTTTTTTTTTTGGGGTTTTCTCTTCTCGGAGTCACCTAGTGCAG | 16300 fluorescence intensity (a.u.)
GTGCGGTTTTTCTCCTGGTTCTTTTGTGTACTTTATACCACGGAGTCACCTAGTGCAG | 18200 fluorescence intensity (a.u.)

Sequence | binding signal
ATACTCCCTCCGTTTCAAAATGTTTGACATCGTTGACTTTCGGAGTCACCTAGTGCAG | 9980 fluorescence intensity (a.u.)
TTTGCACTGGTTTTGTAAGTTGGGGATGTATTGTATGAGGCGGAGTCACCTAGTGCAG | 9560 fluorescence intensity (a.u.)
TAGAAGAGCGCGTTGACACCGTTGACTTTGGATTTTCCGTCGGAGTCACCTAGTGCAG | 18700 fluorescence intensity (a.u.)
CTGGGGAGGGCGACGGCGCAGTGCGGGGTGGACGGGAGCGCGGAGTCACCTAGTGCAG | 8270 fluorescence intensity (a.u.)
CTACCTCCATATTTTAATGTATGACGCCGTTGACTTTTTGCGGAGTCACCTAGTGCAG | 37500 fluorescence intensity (a.u.)
CCATTGTTAGGGTTAAGTCTTATTTCACCACATCGTTTTTCGGAGTCACCTAGTGCAG | 8740 fluorescence intensity (a.u.)
CTCACTCCTGGCGCCGGTGACCTCTCTGCCACTCCACCGGCGGAGTCACCTAGTGCAG | 8550 fluorescence intensity (a.u.)
GTGGCGACTGTTATCCCTAATTTTGCGGACTTGCTCTGATCGGAGTCACCTAGTGCAG | 9800 fluorescence intensity (a.u.)
TTTACTAAACTCGATCAGTTCTTCCCATATACTCTTGTGACGGAGTCACCTAGTGCAG | 9070 fluorescence intensity (a.u.)
GGTGCGTGTTCGGGATGGGGTTCGGGTTCAATTTCAGGTTCGGAGTCACCTAGTGCAG | 16700 fluorescence intensity (a.u.)
TTATCAAATATTCCATCCGTCTTTTTTGATATTTTAATTTCGGAGTCACCTAGTGCAG | 9840 fluorescence intensity (a.u.)
CGTTTCTCTTTCTTTCTTCCCTTCGGTTTCTCCTCCTCTCCGGAGTCACCTAGTGCAG | 10600 fluorescence intensity (a.u.)
GCCCCGAGCCGAGACCGCTGGATAATGCAGCGCTTCTTACCGGAGTCACCTAGTGCAG | 20100 fluorescence intensity (a.u.)
GAGTGTAACGGGTGGGGTGGTTTGGAAGGTGATGAGGTATCGGAGTCACCTAGTGCAG | 11300 fluorescence intensity (a.u.)
ACGTATTTGTGAGGGGATTTGGTACCATTACATCTGTTTTCGGAGTCACCTAGTGCAG | 8192 fluorescence intensity (a.u.)
GCAACCAACATCCCGGCGGCGAGCTCGTACGTACCAAATCCGGAGTCACCTAGTGCAG | 10800 fluorescence intensity (a.u.)
ATTCAACACTTTTAAAATATTTTGATTGCGGTTTCTTTTACGGAGTCACCTAGTGCAG | 9530 fluorescence intensity (a.u.)
CGCCGTTTAGTTTTTACTAACGTTTGACCATTTTTCTTATCGGAGTCACCTAGTGCAG | 11700 fluorescence intensity (a.u.)
CCTCCATTCTTCAGTTTTAATGCATCCTCTTCATCACTTCCGGAGTCACCTAGTGCAG | 11800 fluorescence intensity (a.u.)
ATAATAATATTTTTCACCTATGCCATACTTCTTTTGTCAACGGAGTCACCTAGTGCAG | 8040 fluorescence intensity (a.u.)
